Data from PubChem BioAssay (NCI).
About 79,000 compounds went through this panel and 15% of them were active in at least one assay; those are over-represented in the sample as a whole. Values without a mark were called inactive. Calls of active or inactive are those of the source. No stated cut-off is given here; in the data, active means growth inhibition above about 70%; inactive means the rest.

Assays:
[1] = NCI Yeast Anticancer Drug Screen. Data for the rad50 strain (AID 155);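 further: 0% = growth of vehicle-only cultures of the same strain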; details: S. cerevisiae rad50 strain growth inhibition, stronger effect = higher value
How it was run: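 A DNA repair-deficient yeast mutant serves as the test organism; compound-induced growth inhibition is calculated against vehicle-treated cells.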

[2] = NCI Yeast Anticancer Drug Screen. Data for the mec2-1 strain (AID 157); details: S. cerevisiae mec2-1 strain, stronger effect = higher value
How it was run: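 Cells of the genetically defined mec2-1 yeast strain are incubated with test compound. Inhibition of growth is calculated against vehicle-treated controls.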

[3] = NCI Yeast Anticancer Drug Screen. Data for the sgs1 mgt1 strain (AID 161);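 further: 0% = growth of cultures given vehicle only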; details: S. cerevisiae sgs1 mgt1 strain, stronger effect = higher value
How it was run: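 Mutant yeast exposed to compound; growth scored against vehicle-only wells.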

[4] = NCI Yeast Anticancer Drug Screen. Data for the cln2 rad14 strain (AID 165);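 further: 0% = growth equal to vehicle treated cultures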; details: S. cerevisiae cln2 rad14 strain, stronger effect = higher value
How it was run: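 The screen exposed genetically defined yeast (cln2 rad14) to test compounds and scored growth inhibition relative to vehicle-treated controls.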

[5] = NCI Yeast Anticancer Drug Screen. Data for the bub3 strain (AID 167); details: S. cerevisiae bub3 mutant strain, stronger effect = higher value
How it was run: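 Inhibition values come from growth of compound-treated mutant yeast normalised to vehicle-treated controls.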

[6] = NCI Yeast Anticancer Drug Screen. Data for the mlh1 rad18 strain (AID 175); details: S. cerevisiae mlh1 rad18 strain growth inhibition, stronger effect = higher value
How it was run: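 Compound-treated yeast growth, normalised to vehicle controls. Strain bears defined DNA repair mutations.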

[7] = at 5.0 µM (retest, dose inferred, filed as 0.5)
[8] = at 50.0 µM (retest, dose inferred, filed as 5.0)

Row | Structure (SMILES) | growth inhibition [1, 7] | growth inhibition [1, 8] | growth inhibition ([1]; at 50.0 µM) | growth inhibition [2, 7] | growth inhibition [2, 8] | growth inhibition ([2]; at 50.0 µM) | growth inhibition [3, 7] | growth inhibition [3, 8] | growth inhibition ([3]; at 50.0 µM) | growth inhibition [4, 7] | growth inhibition [4, 8] | growth inhibition ([4]; at 50.0 µM) | growth inhibition [5, 7] | growth inhibition [5, 8] | growth inhibition ([5]; at 50.0 µM) | growth inhibition [6, 7] | growth inhibition [6, 8] | growth inhibition ([6]; at 50.0 µM)
1 | CCOc1ccc(/C=C/[N+](=O)[O-])cc1[N+](=O)[O-] | 11% | 98% (active) | 95.6% (active) | 7% | 99% (active) | 99.6% (active) | 9% | 99% (active) | 99.5% (active) | 16% | 99% (active) | 99% (active) | 9% | 99% (active) | 99.3% (active) | 12% | 99% (active) | 99.3% (active)
2 | CC(=O)Nc1ccccc1[As](O[As](c1ccccc1)c1ccccc1NC(C)=O)c1ccccc1 (stereo unspecified) | 39% | 99% (active) | 99.5% (active) | 24% | 100% (active) | 99.6% (active) | 66% | 100% (active) | 99.5% (active) | 37% | 99% (active) | 99.4% (active) | 11% | 100% (active) | 99.5% (active) | 53% | 99% (active) | 99.5% (active)
3 | C[C@H](N)C(=O)N[C@@H]1[C@H]2C(=C(O)C[C@@H](O)[C@@H]2O)C(=O)O[C@]1(C)C(Cl)Cl | 18% | 22% | 17.1% | 7% | 26% | 13.1% | 12% | 25% | 6.6% | 18% | 53% | 44.9% | 7% | 26% | 30.9% | 6% | 25% | 27.4%
4 | O=[N+]([O-])c1ccccc1 | 11% | 75% (active) | 79.2% (active) | 3% | 10% | -0.5% | 3% | 17% | 27.1% | 4% | 4% | 35.5% | 2% | 12% | 13.3% | 6% | 19% | 39.2%
5 | O=C([O][Hg][CH2]C1CC(O)CC([CH2][Hg][O]C(=O)c2ccccc2)O1)c1ccccc1 (stereo unspecified) | 98% (active) | 98% (active) | 99% (active) | 98% (active) | 99% (active) | 99.2% (active) | 99% (active) | 99% (active) | 99.3% (active) | 96% (active) | 97% (active) | 97.4% (active) | 97% (active) | 99% (active) | 98.5% (active) | 99% (active) | 99% (active) | 98.6% (active)
6 | O=P(c1ccccc1)(c1ccccc1)c1ccccc1.O=P(c1ccccc1)(c1ccccc1)c1ccccc1.S=C=[N][Sn]([N]=C=S)([N]=C=S)[c]1ccccc1 | 58% | 98% (active) | 99.5% (active) | 21% | 99% (active) | 99.5% (active) | 62% | 99% (active) | 99% (active) | -2% | 98% (active) | 97.8% (active) | -2% | 99% (active) | 99.2% (active) | 72% (active) | 99% (active) | 97.7% (active)
7 | [Cl][Sn]1([c]2ccccc2)[O]CCNCC[O]1 | 22% | 97% (active) | 88.1% (active) | 9% | 99% (active) | 91.2% (active) | 12% | 99% (active) | 90.8% (active) | 6% | 97% (active) | 91.8% (active) | 9% | 98% (active) | 90% (active) | 19% | 97% (active) | 91.8% (active)
8 | CCC[CH2][Sn]1([CH2]CCC)[O]CC(CN2CCCC2)[O]1 (stereo unspecified) | 30% | 96% (active) | 83.8% (active) | 28% | 98% (active) | 87.3% (active) | 46% | 97% (active) | 84.2% (active) | 26% | 95% (active) | 82.3% (active) | 36% | 97% (active) | 86.9% (active) | 48% | 97% (active) | 82.2% (active)
9 | ClCCN(CCCl)c1ccc(C=NCCCCN=Cc2ccc(N(CCCl)CCCl)cc2)cc1 | 3% | 82% (active) | 88.8% (active) | 10% | 47% | 47% | 8% | 62% | 82.8% (active) | -10% | 82% (active) | 88.6% (active) | -10% | 3% | 7.15% | 63% | 95% (active) | 85.8% (active)
10 | Nc1nc(N)c(-c2ccc(Cl)c(Cl)c2)c(CCc2ccc(CNC(=O)c3cc(S(=O)(=O)F)ccc3Cl)cc2)n1 | -4% | 49% | 50.5% | -4% | 54% | 96% (active) | -3% | 50% | 66.8% | -7% | 47% | 12.5% | -2% | 45% | 74.7% (active) | -3% | 53% | 94.5% (active)
11 | COC1=[C]([Hg][Br])C(OC)OC1OC (stereo unspecified) | 99% (active) | 99% (active) | 99.6% (active) | 98% (active) | 99% (active) | 99.5% (active) | 99% (active) | 99% (active) | 99.5% (active) | 98% (active) | 98% (active) | 98.8% (active) | 99% (active) | 99% (active) | 98.9% (active) | 99% (active) | 99% (active) | 99.5% (active)
12 | COc1c(Br)cc(/C=C(/C)[N+](=O)[O-])cc1Br | 23% | 66% | 91.3% (active) | 12% | 57% | 92.5% (active) | 43% | 74% (active) | 31.8% | 29% | 61% | 71.2% (active) | 46% | 79% (active) | 91.8% (active) | 13% | 59% | 82.3% (active)
13 | O=[N+]([O-])O.O=[N+]([O-])O.[NH-]C1CCCCC1[NH-].[Pt+2] (stereo unspecified) | 33% | 96% (active) | 52.1% | 25% | 95% (active) | 90.7% (active) | 57% | 100% (active) | 79.5% (active) | 45% | 97% (active) | 86.4% (active) | 56% | 100% (active) | 88.9% (active) | 16% | 75% (active) | 92.3% (active)
14 | CC(=O)OCC1OC([S-])C(OC(C)=O)C(OC(C)=O)C1OC(C)=O.CC[PH+](CC)CC.CC[PH+](CC)CC.[Au].[Au] (stereo unspecified) | 100% (active) | 99% (active) | 89.8% (active) | 99% (active) | 99% (active) | 92% (active) | 99% (active) | 99% (active) | 92% (active) | 98% (active) | 99% (active) | 91.3% (active) | 99% (active) | 99% (active) | 89.9% (active) | 96% (active) | 98% (active) | 90% (active)
15 | CC(CCS(C)(=O)=O)([N+](=O)[O-])[N+](=O)[O-] | 48% | 99% (active) | 55.2% | 16% | 99% (active) | 55% | 28% | 99% (active) | 52.6% | 14% | 99% (active) | 56.4% | 27% | 99% (active) | 99% (active) | 24% | 100% (active) | 98.3% (active)
16 | C/C1=C\[C@@H](O)C(=O)/C=C/C=C\c2csc(n2)[C@@H](C)NC(=O)C[C@@]2(CC1)S(=O)SC(=O)[C@]2(C)O (stereo partly specified) | 92% (active) | 98% (active) | 91.6% (active) | 98% (active) | 99% (active) | 92.5% (active) | 90% (active) | 98% (active) | 92.2% (active) | 97% (active) | 98% (active) | 89.2% (active) | 94% (active) | 98% (active) | 90.3% (active) | 96% (active) | 98% (active) | 85% (active)
17 | COc1ccc2c3c(c4cc(OC)c(OC)cc4c2c1)C[C@H]1CCCCN1C3 | 99% (active) | 99% (active) | 92.6% (active) | 99% (active) | 100% (active) | 94.2% (active) | 99% (active) | 99% (active) | 93.8% (active) | 99% (active) | 99% (active) | 92.5% (active) | 99% (active) | 99% (active) | 93.2% (active) | 99% (active) | 99% (active) | 93% (active)
